# According to ChEMBL document CHEMBL3988442, “University of Dundee, Small-Polar-MMV Screening Library” (2021):
# In all, about 53,000 compounds went through this assay and about 900 (1.7%) showed an effect of 50% or more. Only a selection was taken, and strong results are over-represented in it overall.
# Test system: Mycobacterium tuberculosis
# Experiment: Cornell - Phenotypic assay to identify agents that inhibit growth of Mycobacterium tuberculosis
# Assay type: functional
# Set-up: scale not given: direction of the effect not stated beside the values
# Conditions: 10 mM as filed; unlikely as a test dose
row,Compound,Percent Effect
1,O=C(c1cccc2[nH]ncc12)N1CCCC1c1noc(C2CC2)n1 (configuration not stated),0.6634%
2,CCS(=O)(=O)N1CCCCC1c1nc(CC(C)C)no1 (configuration not stated),28.4%
3,O=C(c1cc(C2CC2)n[nH]1)N1C[C@H]2CC[C@](O)(c3ccccc3F)[C@H]2C1,50.52%
4,COC(=O)c1ccccc1S(=O)(=O)NC(=O)c1cccc2c1OCCO2,-3.436%
5,COc1ccccc1NC(=O)CC(C)NCCc1sc(C)nc1C (configuration not stated),109.1%
6,NC(=O)CN(Cc1ccc(Br)cc1)C(=O)c1ccccn1,-15.26%
7,O=C(NC[C@]12COC[C@H]1CN(CC1CCOCC1)C2)c1ccccc1.O=C(O)C(F)(F)F,14.72%
8,O=C(O)CC(O)(CC(=O)O)C(=O)O.c1ccc([C@@H]2CN(Cc3ccncc3)C[C@H]2c2cc[nH]n2)cc1,17.96%
9,CN(C)c1nc2n(c(=O)n1)CCN2C(=O)Nc1cccc(Cl)c1,-1.647%
10,CCN1c2ccc(-c3cncn3CCCn3ccnc3C)cc2CC1C.Cl (configuration not stated),54.49%
11,Cc1ccc(C(=O)N2CCOC(c3ncc(CN(C)C)[nH]3)C2)cc1F (configuration not stated),14.93%
12,O=C(COc1ccc(-c2ccccc2)nc1)NCC1CC1,18.89%
13,Cc1cc(C)n(CC(=O)N2CCCCC2CCN2CCCC2=O)c(=O)n1 (configuration not stated),8.917%
14,CN(C)Cc1cccc(-c2cccnc2C(=O)NCc2ccco2)c1,0.1793%
15,Cc1cc(CN2CCN(CC3CC3)[C@@H]3CS(=O)(=O)C[C@@H]32)cc(C)c1O,106.4%
16,COc1cc(C2(C(=O)N3CCCC(n4cncn4)C3)CC2)ccc1C (configuration not stated),9.425%

row,Compound,Percent Effect
1,CCn1nc(C)c(CNC(=O)c2nnc3ccccc3n2)c1C,7.838%
2,COc1cc(-c2cc(NC3CCCC3)nc3[nH]ccc23)nc(N)n1,98.19%
3,O=C(O)C1CCCN1c1nc(-c2ccc(Cl)cc2)cc(C(F)(F)F)n1 (configuration not stated),38.69%
4,O=C(NCc1ccccn1)[C@@]12CCO[C@@H]1CCN(Cc1ccccn1)C2.O=C(O)C(F)(F)F.O=C(O)C(F)(F)F.O=C(O)C(F)(F)F,-14.31%
5,CC(=O)N1CCN(c2cc(CCNC(=O)C(C)C)nc(C3CC3)n2)CC1,-12.23%
6,Cc1nc(NCc2cccc(F)c2)cc(C2CCNCC2)n1.Cl,-9.727%
7,CCN(C(=O)c1ccc2c(c1)OCO2)C1CC(=O)NC1=O (configuration not stated),-9.897%
8,O=C(NC1CCN(Cc2cccc3c2OCCO3)CC1)c1cccs1,-12.52%
9,Cc1nn(CC(=O)N2CCN(c3ccncc3)CC2)c(C)c1Cl,1.786%
10,Cc1cc(Nc2ccc(F)cn2)cc(C2CCN(Cc3ncc[nH]3)C2)n1 (configuration not stated),67.32%
11,CCOC1Sc2nnc(C)n2N=C1c1ccc(F)cc1 (configuration not stated),27.03%
12,Cn1c(NC(=O)CNC(=O)C2CC2)nc2cc(Cl)ccc21,-3.36%
13,O[C@@H]1C[C@H]2CN(Cc3ccsc3)[C@@H](Cc3ccccc3)CN2C1,57.45%
14,O=C(c1cnc(O)c(Cl)c1)N1CCCC(c2nccs2)C1 (configuration not stated),-10.54%
15,Cn1ncc2c(N3CCN4CCCCC4C3)nc(C3CCCC3)nc21 (configuration not stated),27.57%
16,N#Cc1cccnc1N1CCC(OCCc2ccccc2)CC1,33.41%
